Measured values: PubChem BioAssay (NCATS)
Where “and” joins values, the source holds several entries; their conditions need not be identical. Identical values can stand only once. Inconclusive results are not listed. Calls of active or inactive are those of the source. Unless noted, the call rests on the fitted dose curve; in most records, active means well fitted curve in the direction sought with a large enough effect in the repeat runs; inconclusive means weak or mixed curves; inactive means no such curve, though single readings can be large; an effect the other way counts as inactive or inconclusive.

Tests used:
[1] = molecular target: Calcium and integrin-binding protein 1 (Homo sapiens) (UniProt Q99828); assay: Primary qHTS for Identification of Calcium Integrin Binding Protein 1 (CIB1) Competitor (AID 1508620; active means well fitted curve in the direction sought with a large enough effect; an effect the other way counts as inactive or inconclusive;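 further: GST tagged CIB1 binding a fluorescein labelled alphaIIb integrin peptide tracer; top concentration of the series differs between compounds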)
Chain of Calcium and integrin-binding protein 1 (Homo sapiens) (Q99828 whole entry, looked up): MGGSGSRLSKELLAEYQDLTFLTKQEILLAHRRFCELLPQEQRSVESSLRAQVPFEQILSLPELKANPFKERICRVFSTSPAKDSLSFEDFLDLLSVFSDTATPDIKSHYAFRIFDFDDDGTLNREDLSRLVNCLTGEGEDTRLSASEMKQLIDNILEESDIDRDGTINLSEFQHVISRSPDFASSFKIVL
Outline: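 CIB1-GST (1 uM final) and compound incubated 15 min at room temperature before adding FITC-alphaIIb peptide tracer (100 nM final). Competition for binding read by fluorescence polarization (ex 480, em 540) after another 15 min at room temperature.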

[2] = molecular target: Cytochrome P450 2D6 (Homo sapiens) (UniProt P10635); assay: Cytochrome P450 family 2 subfamily D member 6 (CYP2D6) small molecule antagonists: luciferase biochemical (cell-free) qHTS assay (AID 1645840); further: nearly all actives have a fitted effect of over 55% in size; further: potency means the concentration at half of the fitted maximal effect
Chain of Cytochrome P450 2D6 (Homo sapiens) (P10635 whole entry, looked up): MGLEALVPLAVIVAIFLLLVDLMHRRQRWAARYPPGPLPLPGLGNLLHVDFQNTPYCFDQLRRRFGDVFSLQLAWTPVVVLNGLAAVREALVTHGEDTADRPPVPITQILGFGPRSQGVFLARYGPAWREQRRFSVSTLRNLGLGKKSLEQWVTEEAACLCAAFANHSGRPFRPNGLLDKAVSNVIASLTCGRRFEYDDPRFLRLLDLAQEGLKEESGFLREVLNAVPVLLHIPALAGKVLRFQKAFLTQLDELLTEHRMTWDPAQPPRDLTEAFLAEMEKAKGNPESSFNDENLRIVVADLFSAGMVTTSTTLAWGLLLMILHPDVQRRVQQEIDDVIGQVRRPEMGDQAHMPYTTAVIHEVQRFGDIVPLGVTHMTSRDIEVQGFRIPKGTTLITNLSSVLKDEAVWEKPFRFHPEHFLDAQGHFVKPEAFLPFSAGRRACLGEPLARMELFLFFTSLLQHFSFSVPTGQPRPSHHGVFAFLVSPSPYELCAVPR
Outline: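 P450-Glo luminescent screen: recombinant CYP2D6 enzyme–proluciferin substrate mix preincubated with compound 10 min at room temperature, then NADPH regeneration added for 1 h at room temperature. Detection reagent added for 20 min; luciferin light read as relative luminescence units.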

[3] = molecular target: Cytochrome P450 2C9 (Homo sapiens) (UniProt P11712); assay: Cytochrome P450 family 2 subfamily C member 9 (CYP2C9) small molecule antagonists: luciferase biochemical (cell-free) qHTS assay (AID 1645842); further: nearly all actives have a fitted effect of over 55% in size; further: potency means the concentration at half of the fitted maximal effect
Chain of Cytochrome P450 2C9 (Homo sapiens) (P11712 whole entry, looked up): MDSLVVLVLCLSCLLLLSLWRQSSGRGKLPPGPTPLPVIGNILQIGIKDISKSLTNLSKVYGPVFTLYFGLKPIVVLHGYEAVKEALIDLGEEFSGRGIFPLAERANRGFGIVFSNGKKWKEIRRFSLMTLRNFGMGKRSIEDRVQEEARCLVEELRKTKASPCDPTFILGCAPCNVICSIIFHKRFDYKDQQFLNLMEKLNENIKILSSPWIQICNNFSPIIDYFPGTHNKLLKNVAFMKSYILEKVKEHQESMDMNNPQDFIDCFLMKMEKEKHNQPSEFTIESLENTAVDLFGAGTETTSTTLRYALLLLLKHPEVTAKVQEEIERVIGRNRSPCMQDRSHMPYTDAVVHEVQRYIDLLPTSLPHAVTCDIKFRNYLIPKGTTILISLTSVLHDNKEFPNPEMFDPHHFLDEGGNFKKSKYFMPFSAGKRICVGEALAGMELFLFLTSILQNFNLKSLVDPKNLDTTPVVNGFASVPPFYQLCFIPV
Outline: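 Luminescence, after 20 min with luciferin detection reagent, reflected CYP2C9 turnover during a 1 h NADPH-driven reaction at 37C. Enzyme-substrate mix contained 0.4% bovine serum albumin and was preincubated with compound 10 min at room temperature.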

[4] = molecular target: N-terminal Xaa-Pro-Lys N-methyltransferase 1 (Homo sapiens) (UniProt Q9BV86); assay: Confirmatory qHTS for Inhibitors of N-terminal methyltransferase 1 (NTMT1): MTaseGlo Assay (AID 1645874; active means well fitted curve in the direction sought with a large enough effect; an effect the other way counts as inactive or inconclusive; further: nearly all actives have a fitted effect of over 65% in size; further: potency means the concentration at half of the fitted maximal effect)
Chain of N-terminal Xaa-Pro-Lys N-methyltransferase 1 (Homo sapiens) (Q9BV86 whole entry, looked up): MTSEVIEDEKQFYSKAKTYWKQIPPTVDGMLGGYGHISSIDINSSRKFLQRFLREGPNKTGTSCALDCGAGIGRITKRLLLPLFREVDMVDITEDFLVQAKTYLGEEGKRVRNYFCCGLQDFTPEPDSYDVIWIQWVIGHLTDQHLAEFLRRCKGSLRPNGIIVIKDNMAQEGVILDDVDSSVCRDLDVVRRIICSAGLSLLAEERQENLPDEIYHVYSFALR
Outline: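 qHTS format: NTMT1 125 nM, SAM 100 uM, peptide SPKRIA 1 uM final; 15 min compound preincubation, 30 min reaction at room temperature. MTase-Glo luminescence.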

[5] = Primary qHTS for inhibitors of nuclear receptor binding SET domain protein 2 (NSD2) in an isogenic RCH-ACV NSD2 p.E1099K mutant (9B) (AID 1645876; active means well fitted curve in the direction sought with a large enough effect; an effect the other way counts as inactive or inconclusive; further: nearly all actives have a fitted effect of over 70% in size; further: potency means the concentration at half of the fitted maximal effect)
[6] = Primary qHTS for inhibitors of nuclear receptor binding SET domain protein 2 (NSD2) in an RCH-ACV wild type WT cells (2C) (AID 1645877; active means well fitted curve in the direction sought with a large enough effect; an effect the other way counts as inactive or inconclusive; further: nearly all actives have a fitted effect of over 70% in size; further: potency means the concentration at half of the fitted maximal effect)

**Q.** With `O=C(C(Cc1cccc(C(F)(F)F)c1)NS(=O)(=O)c1cc(F)c2c(c1)CCNC2)N1CCCC1` (stereo not drawn) as the compound, how does the Potency [1] read?
**A.** Its Potency is “inactive”.

**Q.** And the Potency [2]?
**A.** The Potency was 13.5 µM (active).

**Q.** What about the Potency [3] of the same compound?
**A.** Its Potency is 12 µM (active).

**Q.** Which results are given for `Nc1nc2c(s1)CCN(Cc1ccc(Cl)cc1)CC2`?
**A.** Potency [1]: inactive; Potency [2]: 1.9 µM (active); Potency [3]: 15.1 µM (active)

**Q.** Which Potency [1] does the source give for `Fc1ccc2c(CCNCc3cccc(OCC(F)(F)C(F)F)c3)c[nH]c2c1` here?
**A.** Its Potency is “inactive”.

**Q.** And the Potency [2]?
**A.** Its Potency is 0.0477 µM (active).

**Q.** And the Potency [3]?
**A.** The Potency was 9.52 µM (active).

**Q.** For `O=c1cc(N2CCOCC2)nc2c3ccccc3ccn12`, which Potency [1] is on record?
**A.** The Potency was “inactive”.

**Q.** What about the Potency [2] of the same compound?
**A.** The Potency was 19 µM (active).

**Q.** What about the Potency [3] of the same compound?
**A.** The Potency was 15.1 µM (active).

**Q.** With `N#Cc1ccc(COc2ccc(-c3cccc4nc(NC(=O)C5CC5)nn34)cc2)cn1` as the compound, how does the Potency [1] read?
**A.** The Potency was “inactive”.

**Q.** And the Potency [2]?
**A.** Its Potency is “inactive”.

**Q.** And the Potency [3]?
**A.** The Potency was 10.7 µM (active).

**Q.** With `Cc1nc(Nc2ccc(F)cc2)nc(N2CCc3ccccc3C2C)c1C` (stereo not drawn) as the compound, how does the Potency [1] read?
**A.** Its Potency is “inactive”.

**Q.** What about the Potency [2] of the same compound?
**A.** The Potency was 7.56 µM (active).

**Q.** What about the Potency [3] of the same compound?
**A.** The Potency was 5.35 µM (active).

**Q.** Which Potency [1] does the source give for `COc1cc(C(=O)NC(=S)Nc2cccc(NC(=O)c3ccccc3)c2)cc(OC)c1OC` here?
**A.** The Potency was “inactive”.

**Q.** And the Potency [2]?
**A.** The Potency was “inactive”.

**Q.** What about the Potency [3] of the same compound?
**A.** The Potency was 3.79 µM (active).

**Q.** For `CC(C)Nc1nc(Nc2ccccc2)nc(-c2ccccc2)n1`, which Potency [1] is on record?
**A.** The Potency was “inactive”.

**Q.** And the Potency [2]?
**A.** The Potency was “inactive”.

**Q.** What about the Potency [3] of the same compound?
**A.** Its Potency is 7.56 µM (active).

**Q.** With `CNCCCC1(c2ccccc2)OC(C)(C)c2ccccc21` (stereo not drawn) as the compound, how does the Potency [1] read?
**A.** The Potency was “inactive”.

**Q.** And the Potency [2]?
**A.** Its Potency is 6.74 µM (active).

**Q.** And the Potency [3]?
**A.** The Potency was “inactive”.

**Q.** With `CC(C)c1cc2c(N3CCN(C4=NCC(C)(C)S4)CC3)ncnc2s1` as the compound, how does the Potency [1] read?
**A.** The Potency was “inactive”.

**Q.** And the Potency [2]?
**A.** Its Potency is 3.01 µM (active).

**Q.** And the Potency [3]?
**A.** The Potency was “inactive”.

**Q.** Which Potency [1] does the source give for `O=C(CSc1nc2ccccc2c(=O)n1-c1ccccc1)Nc1ccc2c(c1)CCC2` here?
**A.** The Potency was “inactive”.

**Q.** What about the Potency [2] of the same compound?
**A.** The Potency was “inactive”.

**Q.** And the Potency [3]?
**A.** Its Potency is 2.68 µM (active).

**Q.** Which Potency [1] does the source give for `Cc1[nH]c(/C=C2\C(=O)Nc3cc(-c4ccccc4)ccc32)c(C)c1CCC(=O)O` here?
**A.** The Potency was “inactive”.

**Q.** And the Potency [2]?
**A.** The Potency was “inactive”.

**Q.** What about the Potency [3] of the same compound?
**A.** Its Potency is 12 µM (active).

**Q.** And the Potency [4]?
**A.** Its Potency is 49.4 µM (active).

**Q.** What about the Potency [5] of the same compound?
**A.** Its Potency is 23 µM (active).

**Q.** What about the Potency [6] of the same compound?
**A.** Its Potency is 23 µM (active).

**Q.** Which results are given for `COc1cc2ncnc(Oc3ccc(CC(=O)Nc4cnn(C(C)C)c4)cc3)c2cc1OC`?
**A.** Potency [1]: inactive; Potency [2]: inactive; Potency [3]: 13.5 µM (active); Potency [5]: 16.3 µM (active)

**Q.** For `O=C(Nc1ccccc1)c1ccc(Nc2nnc(-c3ccc(O)cc3)c3ccccc23)cc1`, which Potency [1] is on record?
**A.** The Potency was “inactive”.

**Q.** What about the Potency [2] of the same compound?
**A.** Its Potency is “inactive”.

**Q.** What about the Potency [3] of the same compound?
**A.** Its Potency is 6.01 µM (active).

**Q.** And the Potency [4]?
**A.** Its Potency is “inactive”.

**Q.** Which Potency [1] does the source give for `Clc1ccc(Cn2c(Cc3ccccc3)nc3ccccc32)cc1` here?
**A.** The Potency was “inactive”.

**Q.** What about the Potency [2] of the same compound?
**A.** Its Potency is 10.7 µM (active).

**Q.** And the Potency [3]?
**A.** The Potency was 9.52 µM (active).

**Q.** What about the Potency [5] of the same compound?
**A.** Its Potency is 11.5 µM (active).

**Q.** What about the Potency [6] of the same compound?
**A.** The Potency was 18.3 µM (active).

**Q.** For `CCO[C@H]1CN(C2CCC(O)(c3ccc4c(c3)OCO4)CC2)C[C@@H]1NC(=O)CNC(=O)c1cccc(C(F)(F)F)c1` (stereo partly drawn), which Potency [1] is on record?
**A.** Its Potency is “inactive”.

**Q.** And the Potency [2]?
**A.** Its Potency is 3.38 µM (active).

**Q.** What about the Potency [3] of the same compound?
**A.** The Potency was 12 µM (active).

**Q.** And the Potency [5]?
**A.** Its Potency is “inactive”.

**Q.** With `CCCc1cc(C)n(C)c(=O)c1CN(C)C(=O)c1cc(-c2ccc(N3CCN(C(C)C)CC3)nc2)cc2c1cnn2C(C)C` as the compound, how does the Potency [1] read?
**A.** The Potency was “inactive”.

**Q.** And the Potency [2]?
**A.** The Potency was “inactive”.

**Q.** What about the Potency [3] of the same compound?
**A.** The Potency was 0.601 µM (active).

**Q.** What about the Potency [5] of the same compound?
**A.** The Potency was “inactive”.

**Q.** With `CCc1cnc(N2CCC(c3nc(COc4ccc(-n5cnnn5)cc4)cs3)CC2)nc1` as the compound, how does the Potency [1] read?
**A.** Its Potency is “inactive”.

**Q.** What about the Potency [2] of the same compound?
**A.** Its Potency is “inactive”.

**Q.** And the Potency [3]?
**A.** The Potency was “inactive”.

**Q.** Which Potency [1] does the source give for `Cn1nc(-c2ccc(C(F)(F)F)cc2)nc2c(=O)n(C)c(=O)nc1-2` here?
**A.** Its Potency is “inactive”.

**Q.** And the Potency [2]?
**A.** Its Potency is 0.239 µM (active).

**Q.** And the Potency [3]?
**A.** Its Potency is “inactive”.

**Q.** What about the Potency [5] of the same compound?
**A.** Its Potency is 2.58 µM (active).

**Q.** Which Potency [1] does the source give for `Cc1ccc(S(=O)(=O)NCc2ccc(C(=O)NCCN(Cc3ccccc3)C(C)C)cc2)cc1` here?
**A.** Its Potency is “inactive”.

**Q.** What about the Potency [2] of the same compound?
**A.** The Potency was 12 µM (active).

**Q.** And the Potency [3]?
**A.** Its Potency is 9.52 µM (active).

**Q.** What about the Potency [5] of the same compound?
**A.** The Potency was 16.3 µM (active).

**Q.** With `CCOc1ccc(CCNC(=O)c2cc3sc(Cl)cc3n2C)cc1OCC` as the compound, how does the Potency [1] read?
**A.** The Potency was “inactive”.

**Q.** What about the Potency [2] of the same compound?
**A.** The Potency was “inactive”.

**Q.** And the Potency [3]?
**A.** The Potency was 2.39 µM (active).

**Q.** What about the Potency [5] of the same compound?
**A.** Its Potency is “inactive”.

**Q.** What about the Potency [6] of the same compound?
**A.** Its Potency is “inactive”.

**Q.** Which results are given for `CCNC(=O)c1noc(-c2cc(Cl)c(O)cc2O)c1-c1ccc(OC)cc1`?
**A.** Potency [1]: inactive; Potency [2]: 26.8 µM (active); Potency [3]: 3.38 µM (active); Potency [5]: 0.129 µM (active)

**Q.** With `CC(C)n1nc(C#Cc2ccccc2)c2c(N)ncnc21` as the compound, how does the Potency [1] read?
**A.** Its Potency is “inactive”.

**Q.** What about the Potency [2] of the same compound?
**A.** The Potency was 19 µM (active).

**Q.** And the Potency [3]?
**A.** Its Potency is 0.601 µM (active).

**Q.** What about the Potency [5] of the same compound?
**A.** Its Potency is 1.83 µM (active).

**Q.** For `COc1cccc(OCCCN)c1-c1cc(Nc2cnc(C#N)cn2)n[nH]1`, which Potency [1] is on record?
**A.** Its Potency is “inactive”.

**Q.** And the Potency [2]?
**A.** Its Potency is 6.74 µM (active).

**Q.** What about the Potency [3] of the same compound?
**A.** Its Potency is “inactive”.

**Q.** And the Potency [4]?
**A.** Its Potency is 50.1 µM (active) and 21.8 µM (active).

**Q.** What about the Potency [5] of the same compound?
**A.** Its Potency is 0.0103 µM (active).

**Q.** What about the Potency [6] of the same compound?
**A.** Its Potency is 0.0103 µM (active).

**Q.** For `CC(C)[C@@H](c1ccc(C(F)(F)F)cc1CN(Cc1cc(C(F)(F)F)cc(C(F)(F)F)c1)c1nnn(C)n1)N1CCC(C(=O)O)CC1`, which Potency [1] is on record?
**A.** Its Potency is “inactive”.

**Q.** What about the Potency [2] of the same compound?
**A.** The Potency was 12 µM (active).

**Q.** And the Potency [3]?
**A.** Its Potency is 15.1 µM (active).

**Q.** What about the Potency [5] of the same compound?
**A.** Its Potency is 25.8 µM (active).

**Q.** With `COC1CCN(c2cccc(-c3cc(NC(C)=O)nc(-n4nc(C)cc4C)n3)n2)CC1` as the compound, how does the Potency [1] read?
**A.** Its Potency is “inactive”.

**Q.** What about the Potency [2] of the same compound?
**A.** Its Potency is 6.01 µM (active).

**Q.** What about the Potency [3] of the same compound?
**A.** Its Potency is 10.7 µM (active).

**Q.** And the Potency [5]?
**A.** Its Potency is 20.5 µM (active).
